The list is not random: actives were taken first. Their share in the collection is about 1.4%.
Bim-Bcl-XL – human Bim-Bcl-XL interaction inhibition | Q07817 | Bim peptide-Bcl-XL binding, bead flow cytometry, fluorescence | inhibition, % at 10 µM | 0.04% of 190,000 active | AID 1007
Target sequence (Q07817 whole entry, looked up): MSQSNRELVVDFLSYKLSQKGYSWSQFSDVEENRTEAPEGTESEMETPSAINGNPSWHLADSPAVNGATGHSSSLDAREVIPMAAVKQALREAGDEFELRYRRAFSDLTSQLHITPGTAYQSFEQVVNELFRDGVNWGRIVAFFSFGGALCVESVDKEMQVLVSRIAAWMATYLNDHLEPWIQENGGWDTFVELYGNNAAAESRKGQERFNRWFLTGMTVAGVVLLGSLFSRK
Bim-Bfl-1 – disrupts Bim binding to human Bfl-1 | Bead-based flow cytometry, Bim-Bfl-1 binding inhibition | inhibition, % at 10 µM | 0.12% of 190,000 active | AID 1008;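 further: 0% = wells without compound plus tracer and 100% = blocker peptide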
Target sequence (Q16548 whole entry, looked up): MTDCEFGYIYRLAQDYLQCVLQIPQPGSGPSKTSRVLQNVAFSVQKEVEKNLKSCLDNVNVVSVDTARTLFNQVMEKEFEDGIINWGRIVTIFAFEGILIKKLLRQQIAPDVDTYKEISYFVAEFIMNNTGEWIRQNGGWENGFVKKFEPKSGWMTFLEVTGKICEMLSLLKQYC
Bcl-B Bim block – inhibitors of Bim-Bcl-B interaction, human; bead-based flow cytometry, Bim peptide-Bcl-B binding; inhibition, % at 10 µM; 0.073% of 190,000 active; Q9HD36;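 further: 0% = tracer peptide without compound and 100% = reference inhibitor peptide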
Bim-Bcl-W – disrupts Bim peptide binding to human Bcl-W. Q92843. bead-based flow cytometry. inhibition, % at 10 µM. 0.02% of 190,000 active. AID 952;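 further: 0% = bound tracer without compound and 100% = peptide blocker; higher means less fluorescent Bim peptide bound to Bcl-W beads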
Target sequence (Q92843 whole entry, looked up): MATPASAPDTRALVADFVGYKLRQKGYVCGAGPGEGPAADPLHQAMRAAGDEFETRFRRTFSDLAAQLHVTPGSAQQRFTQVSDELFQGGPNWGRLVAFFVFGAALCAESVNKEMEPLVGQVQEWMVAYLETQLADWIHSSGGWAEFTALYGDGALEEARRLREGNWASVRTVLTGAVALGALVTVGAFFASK
Bcl-2 Bim block – inhibitors of Bim-Bcl-2 interaction, human. P10415. Bead-based flow cytometry, Bim peptide-Bcl-2 binding. inhibition, % at 10 µM. 0.06% of 190,000 active; in the data active means inhibition above about 40%;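 further: 0% = no compound wells with probe peptide and 100% = reference peptide inhibitor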
Wee1 stabilizer – blocks degradation of human Wee1 kinase. HeLa Luc-Wee1K328M stability, luciferase luminescence; 100% = proteasome inhibitor MG132 effect. reporter increase, % at 5 µM. 1.2% of 220,000 active. AID 1321;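 active means activation above the mean of all tested compounds plus 3 SD, set per screening run, cut at about 8.8% in these data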;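 further: cells exposed to compound for 20 h before luminescence read; 0% = DMSO alone and 100% = MG132 at 30 µM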
The depositor's hits bear a star; / = not tested or not shown. Unless noted, no stated cut-off is given here; in the data, active means inhibition above about 40%.

SMILES | Bim-Bcl-XL | Bim-Bfl-1 | Bcl-B Bim block | Bim-Bcl-W | Bcl-2 Bim block | Wee1 stabilizer
COc1cccc(C2CC(c3ccc(Br)cc3)=NN2C(=O)c2ccncc2)c1OC (stereo not drawn) | 7 | 8 | -1 | 3 | 12 | 9.0*
Nc1nc2c(s1)CCc1c-2cnn1-c1ccccc1 | 12 | 41* | 11 | 30 | 18 | 7
COCCNC(=O)c1ccc2c(=O)n(CCOC)c(=O)[nH]c2c1 | -5 | -10 | -10 | 0 | -8 | -1
CCCn1c(SCC(=O)Nc2cccc(S(=O)(=O)N(C)C)c2)nc2ccccc2c1=O | / | / | / | / | / | -1
COc1ccc(OC)c(NS(=O)(=O)c2ccc(Cl)s2)c1 | -7 | -7 | -5 | -3 | -8 | 0
COc1ccccc1C1CC(c2ccc(Br)cc2)=NN1C(=O)c1cccnc1 (stereo not drawn) | -10 | -9 | -12 | -5 | -5 | -2
CCOc1ccc(NC(=O)c2ccc(S(=O)(=O)N(C)C)cc2)cc1 | -6 | -8 | -10 | -8 | -7 | 2
Nc1nc2c(s1)COc1ccccc1-2 | -4 | 4 | -23 | -1 | 1 | -5
COc1ccc(OC)c(NS(=O)(=O)c2ccc(Br)s2)c1 | 0 | 0 | 1 | 2 | 0 | 9.0*
FC(F)(F)c1cc(N2CCNCC2)c2ccccc2n1 | / | / | / | / | / | -3
COc1ccc(CCNS(=O)(=O)c2ccc3c(c2)CCN3C(=O)C2CC2)cc1OC | -3 | -11 | -3 | 0 | -11 | 1
COc1ccc2oc(C(=O)c3ccccc3)c(N)c2c1 | 2 | -3 | -2 | 1 | -4 | 1
CCOC(=O)C(C)On1c(-c2ccccc2)nc2ccc([N+](=O)[O-])cc21 (stereo not drawn) | 0 | -8 | -1 | 0 | -7 | 1
COc1ccc(C2N(S(=O)(=O)c3ccccc3)CCN2S(=O)(=O)c2ccc(C)cc2)cc1 (stereo not drawn) | -9 | -12 | -12 | 5 | -11 | -1
Cc1nc(-c2ccccc2)sc1-c1nc(-c2ccncc2)ncc1S(=O)(=O)c1ccccc1 | 0 | 0 | -2 | -2 | 0 | 2
CCc1ccc(OCCNC(=O)c2ccc(S(=O)(=O)N(C)C)cc2)cc1 | -4 | -16 | -6 | 0 | -13 | 9.9*
Cc1ccc(C(C)C)c(OCC(=O)N2CCOCC2)c1 | -10 | -15 | -8 | -4 | -12 | 9.2*
Cc1c(NC(=O)c2c(N)sc3c2CCCC3)c(=O)n(-c2ccccc2)n1C | 0 | 22 | -7 | 8 | 7 | 1
Cc1ccc(-c2ccc(OCC(=O)N3CCOCC3)cc2)cc1 | -5 | -8 | -6 | 0 | -7 | 2
COc1cc2nc(C)sc2cc1SC | 3 | 8 | -3 | 2 | 13 | -1
O=C(Nc1ccc(CN2CCS(=O)(=O)CC2)cc1)c1ccc(F)cc1 | / | / | / | / | / | 9.7*
Oc1ccccc1/C=C/c1noc(-c2ccccc2O)n1 | -3 | 0 | -4 | -4 | -3 | 9.2*
COc1cccc(CNS(=O)(=O)c2ccc3c(c2)CCN3C(=O)C2CC2)c1 | 0 | -4 | 12 | -3 | 3 | 9.2*
Brc1ccccc1-c1csnn1 | -2 | -2 | -3 | -4 | -5 | 7
CN(C(=O)CSc1nnc(-c2cccs2)o1)C1CCS(=O)(=O)C1 (stereo not drawn) | 1 | 2 | 0 | 2 | -1 | -4
SMILES | Bim-Bcl-XL | Bim-Bfl-1 | Bcl-B Bim block | Bim-Bcl-W | Bcl-2 Bim block | Wee1 stabilizer
COc1ccc(N2CCN(C(=O)Cc3ccc(Br)cc3)CC2)cc1 | / | / | / | / | / | -2
O=C(O)COn1c(-c2ccccc2)nc2ccc([N+](=O)[O-])cc21 | 1 | 0 | 0 | 3 | 1 | 11*
O=C(NCc1ccco1)C1CC2CCC1C2 (stereo not drawn) | 47* | 2 | 2 | 4 | 1 | -2
CSc1ccc(CN2CCN(CCC(C)C)C(CCO)C2)cc1 (stereo not drawn) | 0 | -4 | -2 | -3 | 0 | 10*
CC(O)/C=C/C1OC(=O)CC1Nc1ccc(C=O)cc1 (stereo not drawn) | -4 | -6 | -2 | -3 | -5 | 11*
Cn1nnnc1SCc1ccc(CSc2nnnn2C)cc1 | -1 | -7 | -2 | 0 | -3 | 0
O=Cc1c(OCc2ccccc2)ccc2ccccc12 | 0 | -2 | -2 | 0 | 1 | 11*
CCc1[nH]nc2c1C(C(C)C)C(C#N)=C(N)O2 (stereo not drawn) | -3 | -2 | -8 | -3 | 0 | /
Cn1nnnc1SCc1ccc(Cl)cc1 | -2 | -1 | -4 | -1 | -2 | 13*
Cc1ccc(N=C2SC(C(=O)Nc3ccc(OC(F)(F)F)cc3)C(N)=C2C(=O)Nc2c(C)cc(C)cc2C)cc1 (stereo not drawn) | -7 | -11 | -9 | -2 | -11 | 11*
CS(=O)(=O)N1CCN=C1SCc1ccc([N+](=O)[O-])cc1 | -3 | -4 | -4 | -1 | -4 | 9.1*
CN(CC(=O)Nc1ccc(N2CCOCC2)cc1)C(=O)CC(c1ccccc1)c1ccccc1 | 1 | -1 | 1 | 0 | 0 | 10*
COc1cc2nc(/C=C/c3cc(OC)c(OC)c(OC)c3)sc2cc1SC | 6 | 5 | -41 | -1 | 5 | 9.7*
Cc1ccc(C(CC(=O)c2ccco2)SCCO)cc1 (stereo not drawn) | -11 | -15 | -9 | 0 | -4 | 11*
CC1CCCCN1S(=O)(=O)c1ccc2c(c1)CCN2C(=O)C1CCC1 (stereo not drawn) | -4 | -14 | -9 | -2 | -11 | 8.8*
O=C(CN1CCCCCCC1)N/N=C/c1ccc(F)cc1F | -2 | 0 | 0 | -2 | -2 | 9.6*
CCSc1nc2c(c(=O)[nH]1)C(C(C)C)C(C#N)=C(N)O2 (stereo not drawn) | 1 | 0 | 2 | 5 | 1 | 9.1*
COCCn1c(=O)[nH]c2cc(C(=O)NCCN3CCN(c4ccc(OC)cc4)CC3)ccc2c1=O | -2 | -17 | -3 | 3 | -11 | -2
O=C(/C=C/c1ccccc1Cl)Nc1ccccc1 | / | / | / | / | / | 9.3*
COc1cc(Cl)ccc1NC(=O)COc1ccccc1C(=O)NN | 3 | -3 | 2 | 1 | 0 | -1
CCCCCNC(=O)c1ccc2c(=O)n(CCOC)c(=O)[nH]c2c1 | -2 | -11 | -7 | 0 | -5 | 10.0*
CN(C)/N=C/C=C1\CCC/C(=C\c2ccc(F)c(F)c2)C1=O | 0 | 2 | -5 | 3 | -1 | 10*
CC(=O)N1Cc2cc([N+](=O)[O-])ccc2Oc2ccccc21 | 0 | 3 | 3 | 1 | 0 | -1
COc1ccc2oc(C(=O)C3CC3)c(N)c2c1 | -1 | -5 | 1 | 0 | -1 | 9.6*
COc1cc(/C=C/c2noc(-c3ccccc3O)n2)ccc1OC(C)=O | / | / | / | / | / | 2
COCCn1c(=O)[nH]c2cc(C(=O)NCCN3CCN(c4ccccc4)CC3)ccc2c1=O | -1 | -9 | -6 | 6 | -5 | 11*
